Assay results published in PubChem BioAssay (NCI).
Compounds without any hit were thinned out: in the full panel of roughly 83,000, 20% have a hit.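 Plates (96-well) were seeded with cells, treated with compound at one concentration, and incubated for 48 hours before percent growth was determined.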 Calls of active or inactive are those of the source. The calls were made as follows: active = growth percent below 10; inactive = the rest.

Assays:
Experiment in all cases: NCI-60 one-dose screen, 48 h (100 = growth as untreated, 0 = no growth, -100 = all killed)
Settings in all cases: 10 µM unless noted
[1] = system: NCI-H23 lung
[2] = system: NCI-H226 lung
[3] = system: NCI-H322M lung
[4] = system: HOP-62 NSCLC
[5] = system: NCI-H460 lung
[6] = system: HOP-92 NSCLC
[7] = system: NCI-H522 lung
[8] = system: A549/ATCC NSCLC
[9] = system: 786-0 renal
[10] = system: COLO 205 colon

Measured: growth

Cc1nn(-c2nc3ccccc3[nH]2)c2c1C(c1ccc(O)cc1)CC(=O)N2 (stereo not given)
inactive: [1] 74.9% | [2] 96.9% | [3] 104% | [4] 93.1% | [5] 57.4% | [6] 99.3% | [7] 52% | [8] 61.3% | [9] 115% | [10] 103%

O=C1CC(c2ccc3c(c2)OCO3)c2ncn(-c3ccc(Cl)cc3)c2N1 (stereo not given)
active: [7] -19.2%
inactive: [1] 41% | [2] 69.8% | [3] 51.9% | [4] 60.3% | [5] 14.3% | [6] 69.7% | [8] 48.7% | [9] 38.4% | [10] 99.5%

CC(CCCC(=O)O)c1ccoc1 (stereo not given)
inactive: [1] 97.7% | [2] 102% | [3] 99.8% | [4] 101% | [5] 110% | [6] 108% | [7] 83.2% | [8] 100% | [9] 98.8% | [10] 101%

COc1ccc(OC)c(NC2=C(SCCc3ccccc3)C(=O)c3ccccc3C2=O)c1
inactive: [1] 45.2% | [2] 78.8% | [3] 89.7% | [4] 97.8% | [5] 91.6% | [6] 77.8% | [7] 73% | [8] 87.2% | [9] 100% | [10] 95.6%

N#Cc1c(C(F)(F)F)cc(Nc2ccc3nc(NCCN4CCCC4)oc3c2)n2c1nc1ccccc12
inactive: [1] 81% | [2] 82.8% | [3] 87.4% | [4] 75% | [5] 99.4% | [6] 51.2% | [7] 58.2% | [8] 56.7% | [9] 26.1% | [10] 38.7%

Cc1c(CN2CCN(C(=O)[C@H](C)O)CC2)sc2c(N3CCOCC3)nc(-c3cnc(N)nc3)nc12
active: [1] 6.62% | [2] -4.64% | [3] -26.1% | [4] -10.3% | [5] 3% | [6] -24.6% | [7] -12.2% | [8] -20.8% | [9] -19% | [10] -32.3%

C[C@@H]1COC(Nc2ccc3ncnc(Nc4ccc(OCc5nccs5)c(Cl)c4)c3c2)=N1
active: [7] 2.8% | [10] -9.99%
inactive: [1] 46.8% | [2] 17.1% | [3] 20.1% | [4] 17.5% | [5] 57.9% | [6] 10.3% | [8] 40.3% | [9] 50%

CC(=O)C(C(C)=O)C(c1ccccc1)C(C(C)=O)C(C)=O
inactive: [1] 98.6% | [2] 90.9% | [3] 99.7% | [4] 98.4% | [5] 105% | [6] 97.5% | [7] 91.7% | [8] 89.3% | [9] 97.2% | [10] 104%

COc1cc2nccc(Oc3ccc(NC(=O)C4(C(=O)Nc5ccc(F)cc5)CC4)cc3)c2cc1OC
inactive: [1] 14.4% | [2] 11.7% | [3] 12.1% | [7] 11.4% | [9] 13.1%
active: [4] 9.04% | [5] 6.12% | [6] -36.9% | [8] 2.35% | [10] -44.7%

Cc1nc(N)sc1-c1ccnc(Nc2ccc(N3CCOCC3)cc2)n1
inactive: [1] 43.1% | [2] 35.6% | [3] 51.4% | [4] 11.4% | [5] 15.9% | [6] 34.9% | [7] 11.6% | [8] 21.9% | [9] 34.5%
active: [10] 1.1%

Cn1ncc(Cl)c1-c1cc(C(=O)N[C@H](CN)Cc2ccc(F)c(F)c2)oc1Cl
active: [4] -49.4% | [5] 2.97% | [6] -58.5% | [7] -66.7% | [8] -53.4% | [9] -46.7% | [10] -77.9%
inactive: [1] 11.3% | [2] 11.8% | [3] 18.8%

N#CCNC(=O)c1ccc(-c2ccnc(Nc3ccc(N4CCOCC4)cc3)n2)cc1
inactive: [1] 29.6% | [3] 39.2% | [6] 46.9% | [8] 13.4%
active: [2] -3.52% | [4] 4.27% | [5] 6.81% | [7] 4.57% | [9] 4.83% | [10] 2.5%

C/C=C/C=N/NC(=S)Nc1ccccc1
inactive: [1] 90.7% | [2] 95.8% | [3] 90.6% | [4] 86% | [5] 112% | [6] 93% | [7] 82.7% | [8] 79.4% | [9] 106% | [10] 101%
